Test [1] deals with Rap guanine nucleotide exchange factor 3 (Homo sapiens) (UniProt O95398). Briefly: Confirmatory qHTS for agonist of cAMP-regulated guanine nucleotide exchange factor 3 (EPAC1) (AID 1645881).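 Note: EPAC1 catalysed release of BODIPY-GDP from Rap1B seen as fluorescence loss; 100% = effect of cAMP agonist control; nearly all actives have a fitted effect of over 75% in size.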
Test [2] has as its target Rap guanine nucleotide exchange factor 4 (Homo sapiens) (UniProt Q8WZA2). Briefly: Confirmatory qHTS for agonist of cAMP-regulated guanine nucleotide exchange factor 4 (EPAC2) (AID 1645884).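 Note: nucleotide exchange releases bodipy-GDP from Rap1 and this lowers its fluorescence; % is set by controls: 0 for no effect and ±100 for the full control effect; nearly all actives have a fitted effect of over 65% in size.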
Test [3] shares this target. Briefly: Confirmatory qHTS for antagonist of cAMP-regulated guanine nucleotide exchange factor 4 (EPAC2) (AID 1645885). For activity change, negative = inhibition: % is set by controls: 0 for no effect and ±100 for the full control effect. Note: nearly all actives have a fitted effect of over 25% in size. Note: potency is the fitted concentration of half-maximal effect. In general terms: Quantitative high-throughput screening tests each substance at several concentrations.
Test [4] deals with Rap guanine nucleotide exchange factor 3 (Homo sapiens) (UniProt O95398). Briefly: Counterscreen qHTS for antagonist of cAMP-regulated guanine nucleotide exchange factor 3 (EPAC1) (AID 1645888).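 Note: fluorescence loss as bound BODIPY-GDP is released from Rap1B; % of control where 0% means no effect.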 In outline:
(§1)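 Rap1B–BODIPY-GDP (250 nM) with 50 uM GDP; compounds pin-transferred to 9.74 nM–152 uM final (activator) or from 7.32 nM upwards (inhibitor). Fluorescence Ex/Em 480/540 nm read at 5 and 30 min, then after adding cAMP or buffer, at room temperature.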
A general note: The purpose of a counterscreen is to sort out artefacts and off-target activity.

Test [5] has the same target. Briefly: Counterscreen qHTS for agonist of cAMP-regulated guanine nucleotide exchange factor 3 (EPAC1) (AID 1645889). For activation: % of control where 0% means no effect. Note: nearly all actives have a fitted effect of over 40% in size. Note: potency is the fitted concentration of half-maximal effect. In outline: as §1
Test [6] concerns the target Lethal(3)malignant brain tumor-like protein 1 (Homo sapiens) (UniProt Q9Y468). Briefly: qHTS Assay for the Inhibitors of L3MBTL1: Hit Validation (AID 540279). Note: potency is the fitted concentration of half-maximal effect; nearly all actives have a fitted effect of over 70% in size. The settings on record: L3MBTL1 methyl-lysine binding inhibition, biochemical qHTS. The method in brief:
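L3MBTL1 (50 nM final) preformed 30 min with biotinylated H3(1-15)K9me1 peptide (75 nM), then compound 30 min at room temperature. Streptavidin donor and nickel chelate acceptor AlphaScreen beads (10 ug/mL each final) added for 30 min before read.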

Test [7] can be described thus: qHTS Assay for the Inhibitors of L3MBTL1: Hit Validationin AlphaScreen Counterscreen (AID 602224). Note: 0% is about no effect. In outline: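 Primary-screen actives were tested against a bead-bridging control: 1 nM biotinylated His6 joined streptavidin donor and nickel acceptor beads (10 ug/mL each). Incubations were 15 min with compound, then 30 min with beads, both at room temperature.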
Test [8] addresses Tumor susceptibility gene 101 protein (Homo sapiens) (UniProt Q99816). Briefly: qHTS Assay for Iinhibitors of HIV-1 Budding by Blocking the Interaction of PTAP/TSG101: Hit Validation (AID 651600). For activity change, negative = inhibition: % is set by controls: 0 for no effect and ±100 for the full control effect. Note: nearly all actives have a fitted effect of over 70% in size. Note: potency is the fitted concentration of half-maximal effect. In outline:
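Fluorescence polarization binding assay: Tsg101 binding domain (10 uM final) pre-dispensed with compounds, then FITC-labeled PTAP-motif peptide (50 nM final) added; 20 min at r.t. in HEPES pH 7.5 buffer with NaCl, Tween 20, EDTA, TCEP.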

The nature of test [9]: AP1 Signaling Pathway (AID 357; active = well fitted curve in either direction with a large enough effect, not every such curve was filed as active; note: % is set by controls: 0 for no effect and ±100 for the full control effect). Particulars: ME-180 (cervical carcinoma) AP-1-bla reporter, EGF-induced, beta-lactamase ratio, 5 h; at 7.69 µM (top of the series) unless noted. In outline:
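AP-1-bla ME-180 cells with beta-lactamase reporter under AP-1 response element, stimulated with EC50 EGF; compounds titrated, 5 hours at 37 degrees Celsius. CCF4 read at 460/530 nm ratio; positive and negative modulators judged by AC50.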

Test [10] can be described thus: Stat Signaling Pathway (AID 446; active = well fitted curve in either direction with a large enough effect, not every such curve was filed as active;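 note: ME-180 cervical cancer cells given 40 pM IL-6 alongside compound; SIE-controlled beta-lactamase reporter measured as 460/530 nm FRET emission ratio; % is set by controls: 0 for no effect and ±100 for the full control effect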). The method in brief:
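IL-6/STAT signaling read in ME-180 cells via an SIE beta-lactamase reporter. Stimulus was 40 pM IL-6 (its AC50) for 5 hrs, so both activation and inhibition register.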

For test [11], the target named is Glucocorticoid receptor (Homo sapiens) (UniProt P04150). Briefly: GR-GFP Redistribution (AID 450;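 active = compounds whose dose series gives a full or clear partial fitted curve of increased nuclear translocation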; note: potency is the fitted concentration of half-maximal effect). Particulars: U2OS GR-GFP nuclear translocation, laser cytometry, 2 h.
Sequence of Glucocorticoid receptor (Homo sapiens) (P04150 whole entry, looked up): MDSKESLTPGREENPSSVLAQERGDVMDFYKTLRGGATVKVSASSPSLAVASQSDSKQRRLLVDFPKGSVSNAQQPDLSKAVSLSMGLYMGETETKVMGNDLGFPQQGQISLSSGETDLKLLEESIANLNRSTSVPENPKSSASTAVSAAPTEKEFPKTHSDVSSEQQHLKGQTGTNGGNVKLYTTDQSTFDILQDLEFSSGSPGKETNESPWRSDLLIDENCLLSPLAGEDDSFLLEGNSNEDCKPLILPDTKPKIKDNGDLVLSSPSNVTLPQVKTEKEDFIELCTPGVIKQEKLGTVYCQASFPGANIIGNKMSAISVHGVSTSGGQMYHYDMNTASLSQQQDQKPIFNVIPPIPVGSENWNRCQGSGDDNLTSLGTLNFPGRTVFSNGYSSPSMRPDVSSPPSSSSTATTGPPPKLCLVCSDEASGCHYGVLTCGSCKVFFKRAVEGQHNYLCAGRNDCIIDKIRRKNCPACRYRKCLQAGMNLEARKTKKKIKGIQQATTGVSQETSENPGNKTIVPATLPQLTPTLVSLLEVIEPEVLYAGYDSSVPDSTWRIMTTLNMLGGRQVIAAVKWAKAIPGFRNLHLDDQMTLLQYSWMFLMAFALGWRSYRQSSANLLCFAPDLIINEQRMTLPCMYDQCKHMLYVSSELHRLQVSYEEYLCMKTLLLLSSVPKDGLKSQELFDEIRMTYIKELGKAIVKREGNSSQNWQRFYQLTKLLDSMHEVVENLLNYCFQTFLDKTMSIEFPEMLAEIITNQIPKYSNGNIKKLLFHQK

Unmarked numbers belong to inactive results. Inconclusive results are not listed. The list shows a part of the results. The source made the active and inactive calls. Unless noted, calls come from the whole dose curve; as a rule, active = well fitted curve in the direction sought with a large enough effect; inconclusive = small, poorly fitted or top-dose-only effect, or another doubt; inactive = no such curve, though single readings can be large; an effect the other way counts as inactive or inconclusive.

Sequence of Rap guanine nucleotide exchange factor 4 (Homo sapiens) (Q8WZA2 whole entry, looked up): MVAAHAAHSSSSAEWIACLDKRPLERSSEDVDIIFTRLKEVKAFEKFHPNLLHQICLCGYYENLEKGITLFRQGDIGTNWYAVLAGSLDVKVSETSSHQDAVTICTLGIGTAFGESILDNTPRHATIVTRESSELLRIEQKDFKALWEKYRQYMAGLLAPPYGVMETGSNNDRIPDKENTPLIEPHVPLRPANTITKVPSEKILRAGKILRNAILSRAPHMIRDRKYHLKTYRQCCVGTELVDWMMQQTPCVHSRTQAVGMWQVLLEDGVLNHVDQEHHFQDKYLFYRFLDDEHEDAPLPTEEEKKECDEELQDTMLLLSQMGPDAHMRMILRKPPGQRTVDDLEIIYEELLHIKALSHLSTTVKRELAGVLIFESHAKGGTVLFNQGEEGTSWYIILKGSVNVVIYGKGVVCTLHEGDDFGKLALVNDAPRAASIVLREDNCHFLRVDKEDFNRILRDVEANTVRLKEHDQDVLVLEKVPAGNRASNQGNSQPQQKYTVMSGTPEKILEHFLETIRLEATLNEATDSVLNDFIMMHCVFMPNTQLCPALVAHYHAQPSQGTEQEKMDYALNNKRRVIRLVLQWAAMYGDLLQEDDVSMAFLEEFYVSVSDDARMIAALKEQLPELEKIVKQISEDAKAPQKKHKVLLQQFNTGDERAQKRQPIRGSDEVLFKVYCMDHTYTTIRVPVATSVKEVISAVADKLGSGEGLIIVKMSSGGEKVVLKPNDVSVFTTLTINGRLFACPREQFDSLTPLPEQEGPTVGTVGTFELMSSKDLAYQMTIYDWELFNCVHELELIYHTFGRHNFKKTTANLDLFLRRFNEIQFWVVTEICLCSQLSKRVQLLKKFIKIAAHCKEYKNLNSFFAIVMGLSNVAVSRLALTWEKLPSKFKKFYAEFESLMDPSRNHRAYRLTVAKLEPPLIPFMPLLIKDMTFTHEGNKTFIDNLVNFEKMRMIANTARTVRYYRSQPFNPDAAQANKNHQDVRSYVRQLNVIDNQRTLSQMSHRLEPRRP
Sequence of Tumor susceptibility gene 101 protein (Homo sapiens) (Q99816 whole entry, looked up, the tested form may be a part): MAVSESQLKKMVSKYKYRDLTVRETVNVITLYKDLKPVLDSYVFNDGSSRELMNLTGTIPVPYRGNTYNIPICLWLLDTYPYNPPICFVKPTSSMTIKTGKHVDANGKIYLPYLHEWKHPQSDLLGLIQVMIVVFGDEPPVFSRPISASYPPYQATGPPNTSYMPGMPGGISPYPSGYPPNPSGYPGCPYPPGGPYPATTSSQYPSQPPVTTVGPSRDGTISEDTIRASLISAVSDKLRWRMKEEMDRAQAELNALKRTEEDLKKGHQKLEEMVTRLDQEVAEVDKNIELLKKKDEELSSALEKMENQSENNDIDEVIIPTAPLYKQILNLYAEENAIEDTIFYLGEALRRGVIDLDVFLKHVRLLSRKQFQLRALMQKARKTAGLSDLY
Sequence of Rap guanine nucleotide exchange factor 3 (Homo sapiens) (O95398 whole entry, looked up): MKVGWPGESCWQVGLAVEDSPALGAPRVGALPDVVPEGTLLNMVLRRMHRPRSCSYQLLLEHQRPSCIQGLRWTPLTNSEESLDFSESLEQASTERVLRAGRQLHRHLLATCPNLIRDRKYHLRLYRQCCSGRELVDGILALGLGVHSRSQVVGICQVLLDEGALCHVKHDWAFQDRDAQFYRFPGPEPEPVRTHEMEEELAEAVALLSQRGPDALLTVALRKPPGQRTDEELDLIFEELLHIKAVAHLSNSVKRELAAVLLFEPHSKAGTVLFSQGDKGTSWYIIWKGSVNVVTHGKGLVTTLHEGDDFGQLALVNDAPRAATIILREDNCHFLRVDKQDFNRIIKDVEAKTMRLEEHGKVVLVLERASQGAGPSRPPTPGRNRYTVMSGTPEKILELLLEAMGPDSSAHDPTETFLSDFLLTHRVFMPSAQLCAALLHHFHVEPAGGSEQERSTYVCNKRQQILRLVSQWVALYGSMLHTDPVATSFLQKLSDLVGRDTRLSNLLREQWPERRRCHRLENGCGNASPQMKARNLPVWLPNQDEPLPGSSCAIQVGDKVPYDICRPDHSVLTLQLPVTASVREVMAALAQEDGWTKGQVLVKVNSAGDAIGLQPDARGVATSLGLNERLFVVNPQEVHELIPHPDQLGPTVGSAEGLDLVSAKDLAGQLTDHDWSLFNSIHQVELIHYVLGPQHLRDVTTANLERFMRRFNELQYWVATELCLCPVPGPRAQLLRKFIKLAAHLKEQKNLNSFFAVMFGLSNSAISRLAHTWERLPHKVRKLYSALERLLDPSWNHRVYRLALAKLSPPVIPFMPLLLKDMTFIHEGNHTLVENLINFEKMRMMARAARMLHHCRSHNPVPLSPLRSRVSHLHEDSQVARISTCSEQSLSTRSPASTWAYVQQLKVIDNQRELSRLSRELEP
Sequence of Lethal(3)malignant brain tumor-like protein 1 (Homo sapiens) (Q9Y468 whole entry, looked up): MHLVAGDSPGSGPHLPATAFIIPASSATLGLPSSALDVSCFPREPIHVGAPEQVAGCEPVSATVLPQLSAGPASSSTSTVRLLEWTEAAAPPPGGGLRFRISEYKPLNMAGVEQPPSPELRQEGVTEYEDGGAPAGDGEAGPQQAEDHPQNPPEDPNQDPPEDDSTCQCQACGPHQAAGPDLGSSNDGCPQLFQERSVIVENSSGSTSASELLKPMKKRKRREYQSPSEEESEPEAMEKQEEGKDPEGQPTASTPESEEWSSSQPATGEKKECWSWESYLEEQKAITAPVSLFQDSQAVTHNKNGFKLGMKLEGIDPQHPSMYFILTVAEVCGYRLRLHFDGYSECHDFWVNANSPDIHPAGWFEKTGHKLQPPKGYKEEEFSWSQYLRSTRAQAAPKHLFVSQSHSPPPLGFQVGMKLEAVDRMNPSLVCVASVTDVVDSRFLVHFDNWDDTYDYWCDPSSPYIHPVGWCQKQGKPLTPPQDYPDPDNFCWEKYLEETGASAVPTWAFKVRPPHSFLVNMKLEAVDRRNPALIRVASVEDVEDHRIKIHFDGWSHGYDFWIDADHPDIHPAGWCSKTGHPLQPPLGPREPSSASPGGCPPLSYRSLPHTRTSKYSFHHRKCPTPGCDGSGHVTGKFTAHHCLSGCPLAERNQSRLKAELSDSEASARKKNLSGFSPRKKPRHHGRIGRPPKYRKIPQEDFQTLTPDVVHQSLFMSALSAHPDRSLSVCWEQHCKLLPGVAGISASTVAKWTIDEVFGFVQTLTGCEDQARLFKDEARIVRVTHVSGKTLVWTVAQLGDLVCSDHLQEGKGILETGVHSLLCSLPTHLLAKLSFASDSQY

In the case of `O=C(NCc1ccco1)c1c2c(nc3ccccc13)CCC2`, the Potency result in [1] and in test [3] was “inactive” each time. Moreover, the activation in test [2] is 6.94% [at 17.1 µM, percent relative to cAMP agonist control]; in test [5], 26.4% [at 30.8 µM]. Also, in test [4], the activity change, negative = inhibition is -4.49% [at 30.8 µM].

In the case of `O=C(Nc1ccc(NC(=O)c2ccco2)c(Cl)c1)c1ccc2c(c1)OCCO2`, the Potency entry in test [1], in test [2], in test [3], in test [4] and in test [5] was “inactive” each time.

Take `Cc1ccc2oc(=O)n(Cc3ccccc3OC(C)C)c2c1`: the Potency result in test [1], in test [2], in test [4] and in [5] was “inactive” in each case. In addition, the Potency in test [3] is 7.57 µM (active).

For `O=C(O)c1ccc(N/N=C/c2cn(Cc3ccccc3F)c3ccccc23)cc1`, the Potency result in test [1], in test [2], in test [3], in [4] and in test [5] was “inactive” throughout.

Regarding `O=C(Nc1nc(-c2cc(F)ccc2F)cs1)C1=COCCO1`, the Potency entry in test [1], in test [2], in test [3], in test [4] and in test [5] was “inactive” throughout.

`Cc1ccc(Cl)cc1NC(=O)Nc1cn(CC(C)C)c(=O)c2ccccc12`: the Potency entry in [1], in test [2], in [4] and in [5] was “inactive” each time. In addition, the outcome in [3] is “inactive [at 12.7 µM]”.

With `O=C(C=Cc1ccccc1)c1c[nH]c2ccccc2c1=O`, the Potency entry in test [1] and in test [3] was “inactive” throughout. Further, the activation in [2] is 5.37% [at 17.1 µM, percent relative to cAMP agonist control]; in test [5] it was 9.21% [at 30.8 µM]. In [4], the activity change, negative = inhibition is -25.8% [at 30.8 µM].

As to `N#Cc1c(-c2ccc(F)cc2)cc(-c2ccccc2)nc1SCC(=O)NCC(=O)O`, the Potency entry in test [1], in [2], in test [4] and in [5] was “inactive” each time. Moreover, the outcome in test [3] was “inactive [at 12.7 µM]”.

Consider `CCOc1ccc(/C=C/C(=O)c2c(O)c3ccccc3oc2=O)cc1`, for which the Potency entry in test [1], in test [2], in test [3], in [4] and in [5] was “inactive” each time.

For `O=C(COC(=O)c1ccc2c(c1)C(=O)N(Cc1ccncc1)C2=O)Nc1ccccc1[N+](=O)[O-]`, the Potency entry in test [1], in [2], in test [3], in [4] and in test [5] was “inactive” each time.

With `COc1cc(/C=C2\SC(=O)N(CC(=O)Nc3ccc(C)cc3)C2=O)cc(Cl)c1OCC(=O)O`, the Potency entry in test [1], in test [2], in [3], in [4] and in [5] was “inactive” in each case.

Take `Cc1ccc(F)c(S(=O)(=O)NC(=O)C2(C)CCN2C(=O)C2(c3ccc(Cl)cc3)CCC2)c1` (stereo unspecified): the Potency result in test [1], in test [2], in test [3], in test [4] and in test [5] was “inactive” in each case.

With `Cc1ccc(S(=O)(=O)N2[C@@H](c3ccc(C(C)(C)C)cc3)C(C(=O)O)=CC[C@H]2c2cccs2)cc1`, the Potency result in [1], in test [2], in test [3], in test [4] and in [5] was “inactive” in each case.

On to `O=C(CCN1C(=O)S/C(=C\c2ccc(Cl)cc2)C1=O)Nc1ccc(C(=O)O)cc1`, for which the Potency result in [1], in [2], in test [3], in test [4] and in [5] was “inactive” in each case.

As for `Cc1ccc(/C=C/C(=O)Nc2ccc([N+](=O)[O-])c(NC(=O)/C=C/c3ccc(C)o3)c2)o1`, the Potency in test [6] is 3.77 µM (active). In addition, the molecule was classed as inactive in [7]. Moreover, the Potency entry in test [1] and in test [3] was “inactive” in each case. The activation in test [2] is 6% [at 17.1 µM, percent relative to cAMP agonist control]; in [5], 27.5% [at 30.8 µM]. Besides, the activity change, negative = inhibition in test [4] was 4.14% [at 30.8 µM].

As to `COc1ccc2nc(N3CCCC3)c(C#N)cc2c1`, the Potency result in [8], in test [1] and in test [3] was “inactive” throughout. The activation in test [2] was 3.12% [at 17.1 µM, percent relative to cAMP agonist control]. The activity change, negative = inhibition in test [4] is -11.6% [at 30.8 µM].

`CC(C)OC(=O)C(C#N)c1nc2ccccc2nc1N1CCCC1` (stereo unspecified): the values for the activity change, negative = inhibition in test [9] and in test [4] were 8.73% [at 17.2 µM] and -19.9% [at 30.8 µM], respectively. Also, in test [10], the molecule was called inactive. The Potency in test [11] is more than 20.6 µM. For the same molecule, the Potency entry in [1] and in test [3] was “inactive” each time. Also, the activation in test [2] is 3.69% [at 17.1 µM, percent relative to cAMP agonist control]; in [5] it was 3.58% [at 30.8 µM].

For the molecule `O=[N+]([O-])c1ccc(NS(=O)(=O)c2ccc(Cl)c(Cl)c2)cc1`, the Potency result in test [1], in [2], in test [3], in [4] and in test [5] was “inactive” throughout.

Turning to `CCN(CC)c1nc2ccccc2nc1C(C#N)C(=O)NCCc1ccccc1` (stereo unspecified), the Potency in [8] is 6.51 µM (active); in test [3], 84.9 µM (active). In addition, the Potency entry in test [1], in [2] and in test [4] was “inactive” in each case.

Consider `O=C(CCl)N1c2ccccc2Oc2ccc3ccccc3c21`, for which the Potency result in test [8], in test [1], in [2], in test [3] and in test [4] was “inactive” throughout. Further, in [5], the Potency is 35.5 µM (active).

(Values after PubChem BioAssay (NCATS).)
